PubChem BioAssay (EPA / NIEHS)
Records with an inconclusive call do not appear. Active and inactive are the calls of the source. The calls were made as follows, unless noted: active = hit-call score of the fitted dose curve at least 0.9, where 1 is the maximum; inactive = score below 0.9.

Columns and labels:
[1] = molecular target: Nucleoli Translocation, AR (gene 367) (UniProt P10275); assay: UPITT_HCI_U2OS_AR_TIF2_Nucleoli_Antagonist: University of Pittsburgh U2OS Androgen Receptor-Transcriptional Intermediary Factor 2 (AR-TIF2) Antagonism High Content Imaging Assay for Nucleoli Translocation (AID 2283997; active = hit-call score of the fitted dose curve at least 0.9, where 1 is the maximum)
Nucleoli Translocation, AR (gene 367), sequence (P10275 whole entry, looked up): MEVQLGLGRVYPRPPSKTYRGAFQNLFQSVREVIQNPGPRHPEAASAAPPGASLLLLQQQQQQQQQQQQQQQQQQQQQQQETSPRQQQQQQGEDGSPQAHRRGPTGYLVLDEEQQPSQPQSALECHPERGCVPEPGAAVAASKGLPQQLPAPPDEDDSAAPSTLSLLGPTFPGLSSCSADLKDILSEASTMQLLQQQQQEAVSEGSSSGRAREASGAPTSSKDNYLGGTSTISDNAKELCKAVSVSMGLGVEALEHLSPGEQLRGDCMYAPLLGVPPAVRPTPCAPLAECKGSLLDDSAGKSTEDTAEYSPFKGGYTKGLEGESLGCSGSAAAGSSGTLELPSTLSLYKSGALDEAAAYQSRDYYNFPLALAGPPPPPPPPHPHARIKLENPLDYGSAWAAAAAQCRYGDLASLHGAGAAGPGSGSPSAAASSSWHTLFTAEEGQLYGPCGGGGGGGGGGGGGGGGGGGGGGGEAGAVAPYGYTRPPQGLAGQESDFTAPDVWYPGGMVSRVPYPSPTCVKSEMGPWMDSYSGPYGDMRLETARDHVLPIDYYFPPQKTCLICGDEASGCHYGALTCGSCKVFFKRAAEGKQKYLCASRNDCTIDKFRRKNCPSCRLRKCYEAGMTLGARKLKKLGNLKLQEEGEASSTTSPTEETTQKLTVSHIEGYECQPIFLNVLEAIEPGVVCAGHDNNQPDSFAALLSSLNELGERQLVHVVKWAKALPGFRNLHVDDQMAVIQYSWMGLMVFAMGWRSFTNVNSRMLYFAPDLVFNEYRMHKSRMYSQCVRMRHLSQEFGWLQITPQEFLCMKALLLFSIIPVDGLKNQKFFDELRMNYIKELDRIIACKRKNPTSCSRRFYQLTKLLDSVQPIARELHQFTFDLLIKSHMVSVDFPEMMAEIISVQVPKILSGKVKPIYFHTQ
Method in brief: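 An antagonist-mode imaging screen: engineered U2OS (AR-RFP, TIF2-GFP) exposed to 20 uM compound, 0.2% DMSO. Activity reflects nucleolar red fluorescence change relative to DHT baseline.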

[2] = molecular target: Nucleoli Translocation, AR (gene 367) (UniProt P10275); assay: UPITT_HCI_U2OS_AR_TIF2_Nucleoli_Agonist: University of Pittsburgh U2OS Androgen Receptor-Transcriptional Intermediary Factor 2 (AR-TIF2) Agonism High Content Imaging Assay for Nucleoli Translocation (AID 2283998; active = hit-call score of the fitted dose curve at least 0.9, where 1 is the maximum)
Method in brief: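 Readout is red (AR-RFP) fluorescence localized to nucleoli, measured by high-content imaging and analysed for increase relative to DMSO. Compound series spanned 0.195 to 50 uM final in 0.5% DMSO.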

[3] = molecular target: Ratio of Nucleoli Translocation and Cytoplasm, AR (gene 367) (UniProt P10275); assay: UPITT_HCI_U2OS_AR_TIF2_Nucleoli_Cytoplasm_Ratio_Antagonist: University of Pittsburgh U2OS Androgen Receptor-Transcriptional Intermediary Factor 2 (AR-TIF2) Antagonism High Content Imaging Assay for Ratio of Nucleoli Translocation and Cytoplasm (AID 2283999; active = hit-call score of the fitted dose curve at least 0.9, where 1 is the maximum;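 also: antagonists lower the DHT-driven ratio of nucleolar to cytoplasmic red signal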)
Ratio of Nucleoli Translocation and Cytoplasm, AR (gene 367), sequence (P10275 whole entry, looked up): as above
Method in brief: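 Read-out is the ratio of nucleolar to cytoplasmic AR-RFP fluorescence, imaged by high-content microscopy in U2OS cells coexpressing TIF2-GFP. Single-point 20 uM screen, triplicate confirmation, then 0.195–50 uM dose response; activity referenced to DHT baseline.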

[4] = molecular target: Ratio of Nucleoli Translocation and Cytoplasm, AR (gene 367) (UniProt P10275); assay: UPITT_HCI_U2OS_AR_TIF2_Nucleoli_Cytoplasm_Ratio_Agonist: University of Pittsburgh U2OS Androgen Receptor-Transcriptional Intermediary Factor 2 (AR-TIF2) Agonism High Content Imaging Assay for Ratio of Nucleoli Translocation and Cytoplasm (AID 2284000; active = hit-call score of the fitted dose curve at least 0.9, where 1 is the maximum;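 also: hits raise the red nucleolar to cytoplasm ratio above vehicle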)
Method in brief: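 Primary screen at 20 uM final (0.2% DMSO), then triplicate confirmation and dose-response from 0.195 to 50 uM final (0.5% DMSO). Cells: U2OS with AR-RFP and TIF2-GFP. Endpoint is the nucleoli/cytoplasm red-fluorescence ratio, gain-of-signal vs DMSO.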

[5] = CCTE_Harrill_HTTr_Viability_MCF7: CCTE's 6-hour Cell Viability Assessment for the High-Throughput Transcriptomics (HTTr) Platform, in MCF-7 cells cultured in DMEM + 10% fetal bovine serum, Harrill Lab (AID 2284010)
Method in brief: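 PI exclusion, high-content imaging; 8-pt dilution series, 6 h exposure; bidirectional fit vs DMSO (neg. ctrl/baseline); gain of signal = loss of membrane integrity.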

[6] = CCTE_Harrill_HTTr_Apoptosis_MCF7: CCTE's 6-hour Apoptosis Assessment for the High-Throughput Transcriptomics (HTTr) Platform, in MCF-7 cells cultured in DMEM + 10% fetal bovine serum, Harrill Lab (AID 2284011)
Method in brief: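 MCF-7 (DMEM + 10% FBS), 384-well; 8-pt dilution series, 6 h chemical exposure; caspase-3/7 activation via CellEvent Caspase 3/7 Green, HCI; bidirectional fit vs DMSO.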

[7] = CCTE_Harrill_HTTr_CellCount_MCF7: CCTE's Cell Proliferation Assessment for the High-Throughput Transcriptomics (HTTr) Platform, Harrill Lab (AID 2284012; active = hit-call score of the fitted dose curve at least 0.9, where 1 is the maximum;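 also: count of Hoechst-stained nuclei per well by high-content imaging in MCF-7 cells; cells exposed to compound for six hours; intended direction is loss of nuclei count meaning fewer cells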)
Method in brief: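 Readout: Hoechst nuclear count by high-content imaging. MCF-7, 8-point dilution series, 6 h exposure. Bidirectional fit vs DMSO baseline.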

[8] = test system: DIO1 (gene 1733); assay: CCTE_GLTED_hDIO1: CCTE's human Deiodinase 1 (DIO1) Inhibition Assay, Great Lakes Toxicology and Ecology Division (GLTED) Lab (AID 2283987; active = hit-call score of the fitted dose curve at least 0.9, where 1 is the maximum;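 also: isolated human DIO1 enzyme in a cell-free setup rather than cells; enzyme activity read as free iodide liberated from substrate via Sandell-Kolthoff colorimetry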)
Method in brief: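 Inhibition of human deiodinase 1 is scored as reduced iodide liberation after a 3 h enzyme–chemical incubation, detected colorimetrically by the Sandell-Kolthoff reaction against DMSO controls.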

[9] = CCTE_Simmons_MITO_basal_resp_rate: CCTE's HepG2 Seahorse XF Respirometric Screening Assay at Basal Respiratory State, Simmons Lab (AID 2284001); conditions: actives raise or lower the signal
Method in brief: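 Readout is oxygen consumption rate after test compound injection, measured by Seahorse XF in HepG2 cells. Seven concentrations from 125 nM up to 100 uM final are tested, and activity in either direction is fitted against DMSO.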

[10] = CCTE_Simmons_MITO_max_resp_rate: CCTE's HepG2 Seahorse XF Respirometric Screening Assay at Maximal Respiratory State [uncoupled], Simmons Lab (AID 2284002); conditions: actives raise or lower the signal
Method in brief: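 Read-out is oxygen consumption rate at maximal respiration, taken after FCCP uncoupling of compound-treated HepG2 cells. Seven final concentrations from 125 nM to 100 uM were tested, each in three biological replicates.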

[11] = CCTE_Simmons_MITO_inhib_resp_rate: CCTE's HepG2 Seahorse XF Respirometric Screening Assay at Inhibited Respiratory State [full ETC block], Simmons Lab (AID 2284006); conditions: actives raise or lower the signal
Method in brief: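 OCR read-out in the inhibited phase following rotenone/antimycin A, after compound and FCCP injections, in HepG2 cells. Seven concentrations (125 nM to 100 uM final), three biological replicates, 6-min cycles over 72 min; DMSO baseline.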

[12] = CCTE_Shafer_MEA_acute_spike_number: CCTE's Neural Acute Assay for Total Number of Spikes, Shafer Lab (AID 2284008);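 as to AC50: curve fitted for decrease in spike count so AC50 reflects inhibitors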
Method in brief: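 Read-out is the total spike count over 40 min, expressed as percent change from each well's own pre-treatment baseline and fitted in the loss direction against DMSO. Rat cortical neurons were exposed at 0.03-40 uM on DIV 13 or 15.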

[13] = CCTE_Shafer_MEA_acute_firing_rate_mean: CCTE's Neural Acute Assay for Mean Firing Rate, Shafer Lab (AID 2284009);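 also: analyzed for loss of signal so actives lower firing rate relative to DMSO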
Method in brief: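 Spontaneous spiking of primary rat cortical networks, DIV 13/15, 37 C. Compound 0.03-40 uM, n ≥3 wells; 40 min baseline vs 40 min treated. Endpoint fitted in loss-of-signal direction against DMSO.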

[14] = CCTE_Shafer_MEA_acute_burst_number: CCTE's Neural Acute Assay for Single-Electrode Bursts, Shafer Lab (AID 2284013)
Method in brief: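 Burst totals were derived with adaptive spike detection (8x rms threshold) on filtered signals from rat cortical cultures; change relative to pre-treatment baseline after 40-min compound exposure (0.03-40 uM) was fitted in the negative direction against DMSO.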

[15] = CCTE_Shafer_MEA_acute_burst_duration_mean: CCTE's Neural Acute Assay for Mean Burst Duration, Shafer Lab (AID 2284014);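 also: hits are decreases in mean burst duration relative to DMSO controls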
Method in brief: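 Acute exposure of mature rat cortical networks (DIV 13 or 15) grown on microelectrode arrays to 0.03-40 uM compound. Mean burst duration compared with the 40-min pre-dose baseline over a 40-min post-dose recording at 37 C.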

[16] = CCTE_Simmons_MITO_viability: CellTiter-Glo Viability Assessment for CCTE's HepG2 Seahorse XF Respirometric Screening Assay [post-hoc], Simmons Lab (AID 2284007; active = hit-call score of the fitted dose curve at least 0.9, where 1 is the maximum)
Method in brief: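 Luciferase-coupled ATP luminescence, single endpoint. HepG2, post-respirometry. Compound 125 nM–100 uM final, 7 conc., 90 min. n=3 biological, technical singles. DMSO vehicle/baseline; dichlone 10 nM–100 uM, 8 conc., as positive control.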

[17] = CCTE_Harrill_HTTr_Apoptosis_DMEM_12hr: (Pilot) CCTE's 12-hour Apoptosis Assessment for the High-Throughput Transcriptomics (HTTr) Platform, in MCF-7 cells cultured in DMEM + 10% fetal bovine serum, Harrill Lab (AID 2283982)
Method in brief: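 Caspase-3/7 activity was measured by high-content imaging (CellEvent Caspase 3/7 Green) after a 12-hour exposure of MCF-7 cells grown in DMEM with 10% FBS. Eight-point concentration series, fitted bidirectionally against vehicle.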

[18] = CCTE_Harrill_HTTr_Apoptosis_DMEM_24hr: (Pilot) CCTE's 24-hour Apoptosis Assessment for the High-Throughput Transcriptomics (HTTr) Platform, in MCF-7 cells cultured in DMEM + 10% fetal bovine serum, Harrill Lab (AID 2283983)
Method in brief: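 Caspase-3/7 activity read by high-content imaging (CellEvent Green reagent) 24 h after dosing. MCF-7 cells grown in DMEM with 10% FBS received an eight-point concentration series; fits were bidirectional versus DMSO.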

[19] = CCTE_Harrill_HTTr_Apoptosis_PRF_DMEM_6hr: (Pilot) CCTE's 6-hour Apoptosis Assessment for the High-Throughput Transcriptomics (HTTr) Platform, in MCF-7 cells cultured phenol red-free DMEM + 10% charcoal-stripped fetal bovine serum, Harrill Lab (AID 2283984)
Method in brief: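 Caspase-3/7 activity (CellEvent Green) read by high-content imaging 6 h after dosing, eight concentrations. Cells: MCF-7, phenol red-free DMEM with 10% charcoal-stripped serum. Curves fit both directions against DMSO.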

[20] = CCTE_Harrill_HTTr_Apoptosis_PRF_DMEM_24hr: (Pilot) CCTE's 24-hour Apoptosis Assessment for the High-Throughput Transcriptomics (HTTr) Platform, in MCF-7 cells cultured in phenol red-free DMEM + 10% charcoal-stripped fetal bovine serum, Harrill Lab (AID 2283986)
Method in brief: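 Eight concentrations tested for 24 h on MCF-7 grown in charcoal-stripped serum, phenol red-free DMEM. High content imaging of CellEvent Caspase 3/7 Green signal gives apoptosis read-out, fitted both ways relative to DMSO.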

Measured: AC50

CCNc1ccccc1
inactive: [1] | [2] | [3] | [4] | [5] | [6] | [7]

CCOC(=O)c1ccc(C2CCC(NC[C@H](O)COc3ccc(O)c(NS(C)(=O)=O)c3)CC2)cc1 (stereo partly drawn)
inactive: [9] | [10] | [11] | [12] | [13] | [6] | [7] | [14] | [15]
active: [8] 95 µM

C1N2CN3CN1CN(C2)C3
inactive: [2] | [4] | [5] | [6]

Oc1ccc2c(c1)-c1ccccc1C2
active: [1] 12 µM | [2] 76.6 µM | [3] 7.43 µM
inactive: [4] | [5] | [6]

Cc1ccc(O)cc1
inactive: [2] | [4] | [6] | [7]

Cc1c(-c2cccnc2)c2ccccc2n1CCCCC(=O)O
active: [9] 26.7 µM
inactive: [10] | [11] | [16] | [5] | [6] | [7]

CCCN(C1CCN(C(=O)C2CCNCC2)CC1)[C@@H]1CCc2ccc(OC)cc2C1
inactive: [1] | [2] | [3] | [12] | [13] | [5] | [6] | [7] | [14] | [15]

CC1(C)C(=O)N(Br)C(=O)N1Br
inactive: [1] | [2] | [3] | [4] | [6] | [7]

O=C(OC[C@H]1O[C@@H](OC(=O)c2cc(O)c(O)c(OC(=O)c3cc(O)c(O)c(O)c3)c2)[C@H](OC(=O)c2cc(O)c(O)c(OC(=O)c3cc(O)c(O)c(O)c3)c2)[C@@H](OC(=O)c2cc(O)c(O)c(OC(=O)c3cc(O)c(O)c(O)c3)c2)[C@@H]1OC(=O)c1cc(O)c(O)c(OC(=O)c2cc(O)c(O)c(O)c2)c1)c1cc(O)c(O)c(OC(=O)c2cc(O)c(O)c(O)c2)c1
active: [8] 17.7 µM

C=CCCCCCCCCC(=O)O
inactive: [10] | [11] | [16]
active: [9] 35.1 µM

CN(C)c1ccc(N=NS(=O)(=O)O)cc1
inactive: [1] | [3] | [4] | [5] | [6] | [7]

CCC(C)(C)C(=O)O[C@H]1C[C@@H](C)C=C2C=C[C@H](C)[C@H](CC[C@@H]3C[C@@H](O)CC(=O)O3)[C@H]21
inactive: [17] | [18] | [19] | [20] | [12] | [13] | [14] | [15]
active: [8] 49 µM

Cc1[nH]cnc1C[C@H]1CCc2c(C)c3ccccc3n2C1=O
inactive: [10] | [11] | [16] | [5] | [6] | [7] | [14] | [15]
active: [9] 30.5 µM | [12] 4.12 µM | [13] 4.13 µM

CCCCCCc1ccc(O)cc1O
active: [8] 128 µM | [1] 14.4 µM | [2] 14.2 µM | [4] 14.8 µM | [9] 20.4 µM | [10] 41.4 µM | [12] 12.8 µM | [13] 12.9 µM | [14] 12.5 µM
inactive: [3] | [11] | [5] | [6] | [7] | [15]

Cn1c(=O)cc(Oc2ccc(F)cc2F)c2cnc(NCC(C)(C)O)nc21
inactive: [9] | [10] | [11] | [16] | [5] | [6]

O=C(CCCCCCCCc1cccnc1)N1CCC(C=C(c2ccccc2)c2ccccc2)CC1
inactive: [1] | [3] | [9] | [10] | [11] | [5] | [6]

CC[C@H](C)C(=O)O[C@H]1C[C@@H](C)C=C2C=C[C@H](C)[C@H](CC[C@@H]3C[C@@H](O)CC(=O)O3)[C@H]21
active: [8] 48.1 µM
inactive: [17] | [18] | [19] | [20] | [6]

Nc1cccc(N)c1
inactive: [9] | [10] | [16] | [6]
active: [11] 28.7 µM

O=C(O)c1cc(N=Nc2ccc(S(=O)(=O)Nc3ccccn3)cc2)ccc1O
inactive: [6] | [7] | [15]
active: [8] 27.3 µM | [12] 0.00807 µM | [13] 0.00818 µM | [14] 0.0299 µM

CNS(=O)(=O)c1cc(C(=O)N2CCC(CCN3C4CCC3CC(n3c(C)nc5ccccc53)C4)(c3cccc(F)c3)CC2)c(Cl)cc1F (stereo not drawn)
inactive: [1] | [3]

Cc1ccc(N)cc1O
inactive: [2] | [3] | [4] | [16]
active: [1] 37 µM | [9] 50 µM | [10] 60.5 µM | [11] 39.1 µM

CC(C)c1cccc(C(C)C)c1N1C(=O)c2ccc(O)cc2C1=O
inactive: [11] | [16] | [5] | [6] | [7]
active: [9] 20 µM | [10] 20.3 µM

Nc1nc2ncc(CNc3ccc(C(=O)N[C@@H](CCC(=O)O)C(=O)O)cc3)nc2c(=O)[nH]1
inactive: [1] | [4] | [5] | [6] | [7]

Fc1ccccc1[C@@H](F)COC1CCC(Nc2ncnc3[nH]ncc23)CC1 (stereo partly drawn)
active: [1] 18.3 µM | [9] 14.1 µM | [10] 13.8 µM
inactive: [2] | [3] | [11] | [16] | [5] | [6] | [7]
